In PubChem BioAssay (Tox21):
Calls of active or inactive are those of the source. The call rests on the fitted dose curve; in most records, active means well fitted curve in the direction sought with a large enough effect in the repeat runs; inconclusive means weak or mixed curves; inactive means flat fitted curve, though single readings scatter.

Test: qHTS assay to test for compound auto fluorescence at 535 nm (green) in HepG2 cells (AID 720675)
Conditions: green autofluorescence 485/535 nm, 1 h; series mostly up to 91.3 µM
On the % scale 0 is the no-effect control and ±100 the full control effect.

SMILES	outcome	fluorescence, % of fluorescein control
O=C(O)Cc1cn(-c2ccccc2)nc1-c1ccc(Cl)cc1	inactive	–
CCCCCCOC(=O)CC	inactive	–
O=C(O)c1cc(Cl)cc([N+](=O)[O-])c1Cl	inactive	–
Nc1nnc(-c2cccc(Cl)c2Cl)c(N)n1	inactive	–
COCCOC(=O)C1=C(C)NC(C)=C(C(=O)OC(C)C)C1c1cccc([N+](=O)[O-])c1 (centres undefined)	inactive	–
COc1ccc(-c2cc(=O)c3c(O)cc(O[C@@H]4O[C@H](CO[C@@H]5O[C@@H](C)[C@H](O)[C@@H](O)[C@H]5O)[C@@H](O)[C@H](O)[C@H]4O)cc3o2)cc1O	inactive	–
Cc1cccc(C)c1OCC(C)N (centres undefined)	inactive	–
CC(C)NCC(O)COc1ccc(COCCOC(C)C)cc1 (centres undefined)	inactive	–
C[C@@H]1O[C@@H](O[C@@H]2[C@@H](O)[C@H](OCCc3ccc(O)c(O)c3)O[C@H](CO[C@@H]3O[C@H](CO)[C@@H](O)[C@H](O)[C@H]3O)[C@H]2OC(=O)/C=C/c2ccc(O)c(O)c2)[C@H](O)[C@H](O)[C@H]1O	inactive	–
CC(=O)/C=C/C1C(C)=CCC(C)C1(C)C (centres undefined)	inactive	–
Brc1ccc(-c2ccccc2)cc1	inactive	–
C=C(C)C(=O)OCCNC(C)(C)C	inactive	–
C=COCCOCCOCCOC=C	inactive	–
CC(=O)CCCCn1c(=O)c2c(ncn2C)n(C)c1=O	–	-0.15% [at 18.6 µM] (inactive)
FC(F)(F)c1ccccc1-n1ccnc1	inactive	–
C=Cc1ccccn1	inactive	–
CCO[Si](CCCS)(OCC)OCC	inactive	–
NS(=O)(=O)c1ccc(NC(=O)CCC(=O)O)cc1	inactive	–
O=C(/N=N/C(=O)OCc1ccccc1)OCc1ccccc1	inactive	–
CC(S)C(=O)NCC(=O)O (centres undefined)	inactive	–
C#CC(C)N(C)C(=O)Nc1ccc(Cl)cc1 (centres undefined)	inactive	–
Nc1ccc([N+](=O)[O-])c(N)c1	inactive	–
CC(C)(C)NC(N)=O	inactive	–
COC(=O)C1CC(=O)C(C(=O)OC)CC1=O (centres undefined)	–	0.0015% [at 3.72 µM] (inactive)
Oc1cn2c(n1)Nc1ccc(Cl)c(Cl)c1C2	inactive	–
O=C(c1ccc(O)cc1)c1ccc(O)c(O)c1O	inactive	–
CC(=O)c1sc(C)nc1C	inactive	–
CC(=O)Nc1ccc(S(=O)(=O)Nc2ccc([N+](=O)[O-])cc2)cc1	inactive	–
CCOc1cc([N+](=O)[O-])c(OCC)cc1N1CCOCC1	inactive	–

Test: qHTS assay to test for compound auto fluorescence at 460 nm (blue) in HEK293 cells (AID 720678)
Conditions: blue autofluorescence 405/460 nm; series mostly up to 91.3 µM
In short: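 Blue-channel (Ex/Em 405/460 nm) intensity measured in HEK293 cultures after overnight compound exposure at 37C; signal expressed relative to triamterene. Cells plated 2,000 per well in 10% dialyzed FBS medium and allowed 4-5 hr to attach.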

SMILES	outcome	fluorescence, % of triamterene
O=C(O)Cc1cn(-c2ccccc2)nc1-c1ccc(Cl)cc1	inactive	–
CCCCCCOC(=O)CC	inactive	–
O=C(O)c1cc(Cl)cc([N+](=O)[O-])c1Cl	inactive	–
Nc1nnc(-c2cccc(Cl)c2Cl)c(N)n1	inactive	–
CC(C(=O)O)c1ccc2c(c1)CC(=O)c1ccccc1S2 (centres undefined)	inactive	–
COCCOC(=O)C1=C(C)NC(C)=C(C(=O)OC(C)C)C1c1cccc([N+](=O)[O-])c1 (centres undefined)	inactive	–
COc1ccc(-c2cc(=O)c3c(O)cc(O[C@@H]4O[C@H](CO[C@@H]5O[C@@H](C)[C@H](O)[C@@H](O)[C@H]5O)[C@@H](O)[C@H](O)[C@H]4O)cc3o2)cc1O	inactive	–
CC(=O)NCc1c(I)c(NC(C)=O)c(I)c(C(=O)O)c1I	inactive	–
Cc1cccc(C)c1OCC(C)N (centres undefined)	inactive	–
CC(C)NCC(O)COc1ccc(COCCOC(C)C)cc1 (centres undefined)	inactive	–
C[C@@H]1O[C@@H](O[C@@H]2[C@@H](O)[C@H](OCCc3ccc(O)c(O)c3)O[C@H](CO[C@@H]3O[C@H](CO)[C@@H](O)[C@H](O)[C@H]3O)[C@H]2OC(=O)/C=C/c2ccc(O)c(O)c2)[C@H](O)[C@H](O)[C@H]1O	inactive	–
CC(=O)/C=C/C1C(C)=CCC(C)C1(C)C (centres undefined)	inactive	–
Brc1ccc(-c2ccccc2)cc1	inactive	–
C=C(C)C(=O)OCCNC(C)(C)C	inactive	–
C=COCCOCCOCCOC=C	inactive	–
CC(=O)CCCCn1c(=O)c2c(ncn2C)n(C)c1=O	–	0.0666% [at 18.6 µM] (inactive)
FC(F)(F)c1ccccc1-n1ccnc1	inactive	–
C=Cc1ccccn1	inactive	–

SMILES	outcome	fluorescence, % of triamterene
CC(N)C(=O)OC(C)(C)Cc1ccc(Cl)cc1 (centres undefined)	inactive	–
CCO[Si](CCCS)(OCC)OCC	inactive	–
NS(=O)(=O)c1ccc(NC(=O)CCC(=O)O)cc1	inactive	–
O=C(/N=N/C(=O)OCc1ccccc1)OCc1ccccc1	inactive	–
CC(S)C(=O)NCC(=O)O (centres undefined)	inactive	–
C#CC(C)N(C)C(=O)Nc1ccc(Cl)cc1 (centres undefined)	inactive	–
Nc1ccc([N+](=O)[O-])c(N)c1	inactive	–
CC(C)(C)NC(N)=O	inactive	–
COC(=O)C1CC(=O)C(C(=O)OC)CC1=O (centres undefined)	–	1.94% [at 3.72 µM] (inactive)
Oc1cn2c(n1)Nc1ccc(Cl)c(Cl)c1C2	inactive	–
CC1=CCC(C(C)C)=CC1	inactive	–
COCCOCCOCCOCCOCCO	inactive	–
O=C(c1ccc(O)cc1)c1ccc(O)c(O)c1O	inactive	–
O=C1O[C@@H]2[C@@H](O)[C@H](O)O[C@@H]2[C@H]1O	inactive	–
CC(=O)c1sc(C)nc1C	inactive	–
CC(=O)Nc1ccc(S(=O)(=O)Nc2ccc([N+](=O)[O-])cc2)cc1	inactive	–
CCOc1cc([N+](=O)[O-])c(OCC)cc1N1CCOCC1	inactive	–
